# System: PvIESI-1 RRM domain (Plasmodium vivax PVP01_0939900 aa 896-1203, GST fusion)
# Assay: RBNS R-value (6-mer enrichment in protein-bound RNA vs input library) (ratio); higher = stronger binding preference; the methods of the paper give 50 / 100 / 500 nM protein instead
# Description: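 RNA Bind-n-Seq: recombinant GST-tagged IESI-1 RRM domain was incubated at room temperature with a random 40-nt in vitro transcribed RNA library at 250, 500 or 1000 nM protein. Bound RNA was pulled down on glutathione beads and sequenced. R-value is the enrichment of each 6-mer in the bound RNA relative to the input library. Each 6-mer sits inside the random 40-mer context, not as an isolated oligo. Values are replicate 1 only.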
Sequence,RBNS R-value (protein concentration: 250 nM),RBNS R-value (protein concentration: 500 nM),RBNS R-value (protein concentration: 1000 nM)
AUGAUU,4.49,4.79,4.59
GAUGGC,2.5,2.55,2.36
CCCGAG,1.41,1.72,1.72
CUGAUG,4.09,4.34,4.04
GUGAUA,2.04,2.34,2.47
CCUGAU,3.03,3.36,3.13
UAUGAU,3.09,3.27,3.27
GCUGAU,2.62,2.82,2.68
UGAUAC,2.41,2.83,2.87
UGAUGG,3.91,4.11,3.78
GACACC,1.46,1.66,1.69
AAUGAU,3.66,3.89,3.94
GAUGAG,2.33,2.49,2.4
AGUGAU,2.41,2.69,2.63

# From the supplement of paper PMC13392028
